From PubChem BioAssay (NCATS) come the findings set out here.

A short description of experiment [1]: qHTS profiling for inhibitors of Plasmodium falciparum (3D7) proliferation (AID 743322).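 Also: infected erythrocytes exposed to compound for 72 h before lysis; 100% = DMSO vehicle wells and 0% = 0.29 µM artemisinin.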 As to conditions: P. falciparum 3D7 proliferation; at 28.7 µM (top of the series). The procedure, abridged: (§1)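 Parasite DNA was quantified by SYBR Green I fluorescence (ex 485, em 535 nm) after overnight lysis in saponin/Triton buffer at room temperature. Cultures at 0.3% parasitemia and 2.5% hematocrit were first exposed to compound for 72 h at 37 C; signals were normalised to artemisinin (0.29 uM) and vehicle wells.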

Experiment [2] is described as follows: qHTS profiling for inhibitors of Plasmodium falciparum (DD2) proliferation (AID 743323). The following applies: lower = more inhibition; at 28.7 µM (top of the series). The procedure, abridged:
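Parasite proliferation measured via DNA-dye fluorescence, as uninfected erythrocytes lack DNA. Cultures at 0.3% parasitemia and 2.5% hematocrit incubated 72 h with compound; signal scaled between vehicle and 0.29 uM artemisinin wells.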
For orientation: qHTS replaces the single test concentration by a dilution series.

Experiment [3] can be described thus: qHTS profiling for inhibitors of Plasmodium falciparum (HB3) proliferation (AID 743324).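 Also: 100% = DMSO vehicle wells and 0% = artemisinin-treated control wells.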 As to conditions: Plasmodium falciparum HB3 blood-stage proliferation; at 28.7 µM (top of the series). The procedure, abridged: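 SYBR Green fluorescence (485 ex/535 em) of lysed cultures, incubated overnight at room temperature in the dark, quantifies parasite DNA. Infected erythrocytes at 0.3% parasitemia and 2.5% hematocrit were exposed 72 h; values normalized to DMSO and 0.29 uM artemisinin controls.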

Experiment [4] can be described thus: qHTS profiling of the MIPE4 collection as inhibitors of Plasmodium falciparum (3D7) proliferation (AID 743344).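 Also: scaled between DMSO vehicle wells and 0.29 µM artemisinin as full inhibition.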 As to conditions: P. falciparum 3D7 in erythrocytes, SYBR Green DNA fluorescence, 72 h; at 28.5 µM (top of the series) unless noted. The procedure, abridged: as §1
Experiment [5] in a line: qHTS profiling of the MIPE4 collection as inhibitors of Plasmodium falciparum (DD2) proliferation (AID 743345). The following applies: P. falciparum Dd2 in erythrocytes, SYBR Green DNA, 72 h; at 28.5 µM (top of the series) unless noted. The procedure, abridged:
as §1

The nature of experiment [6]: qHTS profiling of the MIPE4 collection as inhibitors of Plasmodium falciparum (DD2) proliferation (Rep 2) (AID 743346). The following applies: P. falciparum Dd2 in erythrocytes, SYBR Green DNA, 72 h; at 28.5 µM (top of the series) unless noted. A digest of the protocol: as §1
Experiment [7] can be described thus: qHTS profiling of the MIPE4 collection as inhibitors of Plasmodium falciparum (HB3) proliferation (AID 743347).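 Also: plate controls were DMSO vehicle wells for no effect and artemisinin wells for full effect.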 The following applies: P. falciparum HB3 in erythrocytes, SYBR Green DNA, 72 h; at 28.5 µM (top of the series) unless noted. A digest of the protocol:
as §1

Experiment [8] is described as follows: High-throughput drug toxicity screening in the BPDCN cell line Gen2.2 (AID 1224824).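 Also: cells exposed to compounds for 48 h before reading.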 The following applies: Gen2.2 BPDCN cells; at 45.8 µM (top of the series) unless noted. A digest of the protocol:
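Seed 500 exponentially growing Gen2.2 cells/well; add compounds by pin tool; incubate 48 h, 37 °C, 5% CO2; add CellTiter-Glo, 15 min RT; read luminescence. % activity vs DMSO (100%) and bortezomib (0%).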

Experiment [9] can be described thus: High-throughput drug toxicity screening in the BPDCN cell line Cal-1 (AID 1224825). The following applies: Cal-1 BPDCN cell viability, qHTS; at 45.8 µM (top of the series) unless noted. The procedure, abridged:
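CellTiter-Glo luminescence after 48 h compound exposure; percent activity scaled with DMSO as 100% and bortezomib (9.2 uM final) as 0%. Cal-1 cells seeded at 500/well in RPMI, 10% FBS, no phenol red.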

With `Nc1ccc(C(=O)c2cc3c(ccc4ccccc43)[nH]2)cc1`, the remaining parasite growth % (stronger effect = lower value) in experiment [1] turned out to be 114%. Besides, the activity, percent of control in experiment [2] was 98.8%. Further, the remaining proliferation (% of control), lower = more inhibition in [3] stood at 99.1%. The compound also had a parasite growth, % of DMSO control in experiment [4] of 292%. The compound further returned a parasite growth remaining, % of DMSO control (lower = more inhibition) in experiment [5] of 83.6%. In experiment [6], the parasite growth, % of control (lower = inhibition) came out at 118%. The same compound returned a growth, % of control in experiment [7] of 409%. For the same compound, the cell viability, % of control (lower = more cytotoxic) in experiment [8] is 66.8%. Moreover, in [9], the viability (% of control) was determined as 8.09%.
On to `CC[C@@H]1C(=O)N(C)c2cnc(Nc3ccc(C(=O)NC4CCN(C)CC4)cc3OC)nc2N1C1CCCC1`, for which the remaining parasite growth % (stronger effect = lower value) in experiment [1] was found to be 0.0061%. In addition, in [2], the activity, percent of control was 0.0959%. In addition, the remaining proliferation (% of control), lower = more inhibition in experiment [3] is -0.331%. In experiment [4], this compound showed a parasite growth, % of DMSO control of 4.91%. The parasite growth remaining, % of DMSO control (lower = more inhibition) in experiment [5] came out at 6.75%. Also, in experiment [6], the parasite growth, % of control (lower = inhibition) was 17.2%. In experiment [7], this compound gave a growth, % of control of 6.34%. Further, the cell viability, % of control (lower = more cytotoxic) in experiment [8] is 4.74%. Also, in experiment [9], the viability (% of control) was found to be 2.57%.
In the case of `CC=C1NC(=O)[C@H]2CSSCCC=C[C@H](CC(=O)N[C@H](C(C)C)C(=O)N2)OC(=O)[C@H](C(C)C)NC1=O`, in experiment [1], the remaining parasite growth % (stronger effect = lower value) stood at 95.6%. Further, the activity, percent of control in experiment [2] was found to be 92.5%. The remaining proliferation (% of control), lower = more inhibition in experiment [3] amounted to 98.4%. The parasite growth, % of DMSO control in experiment [4] turned out to be 5.8%. Also, in experiment [5], the parasite growth remaining, % of DMSO control (lower = more inhibition) was determined as 8.63%. The parasite growth, % of control (lower = inhibition) in experiment [6] was determined as 12.2%. Also, in experiment [7], the growth, % of control came out at 8.43%. Moreover, the cell viability, % of control (lower = more cytotoxic) in experiment [8] amounted to 5.71%. Further, the viability (% of control) in experiment [9] is 4.69%.
With `CCCNC(=O)Nc1ccc(Oc2ncnc3cc(OC)c(OC)cc23)cc1Cl`, in experiment [8], the cell viability, % of control (lower = more cytotoxic) amounted to 69.6%. In addition, in experiment [9], the viability (% of control) was found to be 92.7%.
In the case of `CC(C)(C)c1cc(C(C)(C)C)c(NC(=O)c2c[nH]c3ccccc3c2=O)cc1O`, in experiment [1], the remaining parasite growth % (stronger effect = lower value) is 33.5%. For the same compound, the activity, percent of control in experiment [2] stood at 28.9%. In [3], the remaining proliferation (% of control), lower = more inhibition came to 18.9%. In [4], the parasite growth, % of DMSO control is 106%. In experiment [5], this compound showed a parasite growth remaining, % of DMSO control (lower = more inhibition) of 95.2%. The parasite growth, % of control (lower = inhibition) in experiment [6] was 88.9%. The cell viability, % of control (lower = more cytotoxic) in experiment [8] was determined as 105%. For the same compound, the viability (% of control) in experiment [9] was found to be 102%.
Regarding `CC(C)=CCCC(C)=CCCC(C)=CCSc1ccccc1C(=O)O`, the remaining parasite growth % (stronger effect = lower value) in experiment [1] came to 101%. In addition, in experiment [2], the activity, percent of control was 118%. For the same compound, the remaining proliferation (% of control), lower = more inhibition in [3] is 92%. In [4], this compound gave a parasite growth, % of DMSO control of 22.6%. For the same compound, the parasite growth remaining, % of DMSO control (lower = more inhibition) in experiment [5] worked out at 25.3%. The parasite growth, % of control (lower = inhibition) in experiment [6] amounted to 33.1%. Moreover, the growth, % of control in experiment [7] came to 15.5%. In addition, the cell viability, % of control (lower = more cytotoxic) in experiment [8] is 9.26%. In addition, the viability (% of control) in experiment [9] was 19%.
Consider `COc1ccc(C=Cc2cc(OC)c(OC)c(OC)c2)cc1O`, for which, in experiment [1], the remaining parasite growth % (stronger effect = lower value) worked out at 92%. For the same compound, the activity, percent of control in [2] turned out to be 104%. Further, the remaining proliferation (% of control), lower = more inhibition in experiment [3] worked out at 84.7%. The same compound gave a parasite growth, % of DMSO control in experiment [4] of 36%. In experiment [5], this compound came in with a parasite growth remaining, % of DMSO control (lower = more inhibition) of 21.1%. In addition, the parasite growth, % of control (lower = inhibition) in [6] worked out at 44%. In [8], the cell viability, % of control (lower = more cytotoxic) was 10.8%. Moreover, the viability (% of control) in experiment [9] was determined as 8.52%.
On to `C=CC(=O)Nc1cc2c(Nc3ccc(F)c(Cl)c3)ncnc2cc1OCCCN1CCOCC1`, for which, in [1], the remaining parasite growth % (stronger effect = lower value) is -0.797%. The activity, percent of control in experiment [2] is 10.5%. Further, the remaining proliferation (% of control), lower = more inhibition in [3] worked out at 1.71%. Moreover, the parasite growth, % of DMSO control in experiment [4] came out at 31.1%. Also, the parasite growth remaining, % of DMSO control (lower = more inhibition) in experiment [5] was 16%. In addition, the parasite growth, % of control (lower = inhibition) in experiment [6] amounted to 29.7%. In experiment [7], this compound had a growth, % of control of 3.29%. The cell viability, % of control (lower = more cytotoxic) in [8] worked out at 5.62%. The viability (% of control) in experiment [9] worked out at 11.2%.
Take `Cc1nc2cnc3ccc(C#Cc4cccnc4)cc3c2n1-c1ccc(C(C)(C)C#N)cc1`: the remaining parasite growth % (stronger effect = lower value) in experiment [1] was -1.11%. In [2], the activity, percent of control is 0.126%. The remaining proliferation (% of control), lower = more inhibition in experiment [3] was -0.656%. In experiment [4], this compound displayed a parasite growth, % of DMSO control of 4.38%. Further, the parasite growth remaining, % of DMSO control (lower = more inhibition) in experiment [5] amounted to 7.19%. The parasite growth, % of control (lower = inhibition) in experiment [6] was 13.9%. In experiment [7], the growth, % of control was determined as 3.51%. Further, the cell viability, % of control (lower = more cytotoxic) in experiment [8] was determined as 3.34%. The viability (% of control) in experiment [9] turned out to be 16.6%.
For `Cc1[nH]nc2ccc(-c3cncc(OC[C@@H](N)Cc4ccccc4)c3)cc12`, the remaining parasite growth % (stronger effect = lower value) in experiment [1] is 30.1%. Further, the activity, percent of control in experiment [2] amounted to 14.2%. Also, the remaining proliferation (% of control), lower = more inhibition in [3] turned out to be 17.9%. This compound also came in with a parasite growth, % of DMSO control in experiment [4] of 19.3%. In experiment [5], this compound gave a parasite growth remaining, % of DMSO control (lower = more inhibition) of 38%. Moreover, the parasite growth, % of control (lower = inhibition) in [6] is 20.4%. The cell viability, % of control (lower = more cytotoxic) in experiment [8] turned out to be 7.91%. For the same compound, in [9], the viability (% of control) is 3.31%.
In the case of `Fc1cc(-c2cccc3ncc(-c4cnn(C5CCNCC5)c4)nc23)cc(F)c1CN1CCOCC1`, the cell viability, % of control (lower = more cytotoxic) in experiment [8] worked out at 5.16%. Moreover, the viability (% of control) in [9] stood at 5.7%.
